An excerpt weighted towards active compounds, which were near 5.7% of everything screened.
ATXN viability – reduces viability in counter-screen for ATXN expression inhibitors; S2 cells (HEK-293 line with an ATXN2-luciferase reporter) viability, CellTiter-Fluor protease fluorescence, 24 h; Potency, µM (top dose mostly 56.7 µM), actives largely listed as cytotoxic; 400,000 tested, 0.49% active; AID 651635; note: potency is the fitted concentration of half-maximal effect; nearly all actives have a fitted effect of over 40% in size
TGFb SMAD3 inh – TGF-b pathway inhibition. HepG2 CAGA-GFP TGF-b/SMAD3 reporter, GFP fluorescence, 18 h; TGF-beta stimulated, 500 pg/mL final. Potency, µM (series often up to 46.1 µM), for inactives: top-dose activity, negative = inhibition, most hits filed as inhibitors. 410,000 tested, 1.2% active. AID 588855; note: potency is the fitted concentration of half-maximal effect; % is set by controls: 0 for no effect and ±100 for the full control effect; nearly all actives have a fitted effect of over 65% in size
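GFP signal (ex488/em500-530) from TGF-beta-stimulated HEPG2 CAGA-GFP cells, 500 pg/mL final, 18 h at 37 degrees C in DMEM plus 1% FBS, normalized to unstimulated and DMSO-stimulated controls.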
HepG2 tox – HepG2 cytotoxicity, counter-screen for TGF-b inhibitors | 410,000 tested, 0.76% active | HepG2 CAGA-GFP viability, ATP luminescence, 18 h | Potency, µM (series often up to 46.1 µM), without a hit: at the highest dose activity change, negative = cytotoxicity, usual class: cytotoxic | AID 588856; note: potency is the fitted concentration of half-maximal effect
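HepG2 CAGA-GFP cells (1000/well, DMEM with 1% FBS) received compound, then TGF-beta at 500 pg/mL final, and were incubated 18 hours at 37 degrees C. Viability was read by CellTiter-Glo luminescence. Media-only wells were set as complete cell-killing and DMSO as no toxicity.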
IL1B secr inh – inhibitors of inflammasome signaling (IL-1 beta secretion); THP-1 LPS/ATP IL-1B secretion, AlphaLISA, 16 h; stronger effect = lower value; AID 743279; 360,000 tested, 4.7% active; activity change, % at 57.5 µM; in the data active = activity change below about -50%; inconclusive = mostly about -30% to -49%; note: % is set by controls: 0 for no effect and ±100 for the full control effect
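THP-1 cells pretreated 1 hr with compounds (up to 57.5 uM final), then stimulated with LPS (250 ng/mL final) plus ATP (1.25 mM final); secreted IL-1B measured by AlphaLISA after 16 hr, decreased signal indicating inhibition.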
ATXN2 expr inh – reduces ATXN2 reporter expression in HEK-293 cells; HEK-293 ATXN2-luciferase reporter, luminescence, 24 h; Potency, µM (highest dose often 57 µM), for the others: at the highest dose activity change, negative = inhibition, actives largely listed as inhibitors; 360,000 tested, 0.72% active; AID 1745845; note: potency is the fitted concentration of half-maximal effect; % is set by controls: 0 for no effect and ±100 for the full control effect; nearly all actives have a fitted effect of over 55% in size
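qHTS (up to 57 uM final) was run with 24 h compound exposure of reporter cells at 37 °C. Each well was multiplexed: SteadyGlo luminescence measured ATXN2-luciferase expression after a fluorogenic Gly-Phe-AFC viability readout (25 uM final).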
Starred values were filed as active, the others as inactive; i = inactive; ? = inconclusive; . = no result given; ! = not confirmed by another sample. Unless noted, calls come from the whole dose curve; as a rule, active = well fitted curve in the direction sought with a large enough effect; inconclusive = small, poorly fitted or top-dose-only effect, or another doubt; inactive = no such curve, though single readings can be large; an effect the other way counts as inactive or inconclusive.

SMILES	ATXN viability	TGFb SMAD3 inh	HepG2 tox	IL1B secr inh	ATXN2 expr inh
CCCCCCC[n+]1ccc(C)c2ccccc21	.	?	-4%	.	.
CC1(C)CC(NC(=O)c2ccc(Cl)c(S(=O)(=O)N(Cc3ccccc3)c3ccccc3)c2)CC(C)(C)N1	.	?	18µM*	-110*	?
COC(=O)C1CCN(C(=O)Nc2ccccc2)CC1	i	-5%	5%	-105*	.
CCn1cc(S(=O)(=O)c2cc(C)cc(C)c2)c(=O)c2cc(F)c(N3CCN(c4ccccc4)CC3)cc21	.	-18%	17%	.	.
O=C(Nc1nc2ccccc2s1)c1ccc([N+](=O)[O-])o1	?	?	-30%	-68*	.
Cc1ccc2c(c1)C1CC(C)(O2)N(c2cccc(C(=O)NCc3ccccn3)c2)C(=O)N1 (stereo unspecified)	i	2%	-9%	-5	2%
Cc1c([N+](=O)[O-])c([N+](=O)[O-])nn1CC(=O)NCCc1ccccc1	i	-21%	-19%	-90*	-3%
CCc1nnc(NS(=O)(=O)c2ccc(N=Cc3c(C)[nH]n(-c4ccc(C)c(C)c4)c3=O)cc2)s1	i	8%	7.1µM*	10	12%
COc1ccc(N(Cc2ccccc2)C(=O)CSc2nnc(Cn3nnc4ccccc43)o2)cc1	i	-11%	-10%	-2	?
O=C(NCc1cccnc1)Nc1ccc(Cl)c(Cl)c1	i	-3%	-26%	-11	.
CN(C)CC/C=C1/c2ccccc2CSc2ccccc21	i	.	.	.	.
Cc1cc(C)cc(NS(=O)(=O)c2ccc3[nH]cc(C(=O)N(C)Cc4ccccc4)c(=O)c3c2)c1	i	?	-8%	.	11%
C=CCNc1ncnc2c1[nH]c1ccc(Cl)cc12	i	?	2%	-122*	-18%
COc1ccc(NC(=O)N2CCC(C(=O)c3ccc(F)cc3)CC2)cc1	i	1%	-19%	-12	-1%
CCc1ccc(C(=O)NCc2ccc(Cl)cc2Cl)cc1	i	-9%	-25%	-52*	19%
CCOC(=O)c1sc(NC(=O)CCN2CCCCCC2)c(C(=O)OCC)c1C	i	?	18µM*	-99*	1%
COc1ccc2c(C)nc(Nc3nc(C)cc(C)n3)nc2c1	i	-20%	-4%	10	-13%
CCC(CC)C(=O)c1c[nH]c(C(=O)NC2CCCCCC2)c1	i	2%	-2%	-66*	10%
CCN(CC)CCNC(C(=O)Nc1cccc(C(C)=O)c1)c1ccccc1 (stereo unspecified)	i	-29%	13µM*	8	-6%
CCOc1ccc(CCNC(=O)c2cn(C)c3ccc(S(=O)(=O)N4CCCCCC4)cc3c2=O)cc1OCC	i	-10%	8%	.	7%
COc1cccc(CNC(=O)COCc2cc(-c3ccc4c(c3)OCO4)on2)c1	.	?	-15%	.	.
CCn1c(C(=O)N2CCCC(C(=O)NCCCc3ccccc3)C2)cc2sccc21 (stereo unspecified)	i	-13%	-10%	?	-22%
O=C(Cn1c2[n+](c3ccc(C(F)(F)F)cc31)CCCCC2)Nc1ccccc1	i	-1%	-39%	-13	0%
O=C(NCCC1=CCCCC1)c1cc(-c2ccncc2)nc2ccccc12	i	-1%	12%	-83*	-12%
CN(C)Cc1c(O)ccc2occ(C(=O)c3ccc(F)cc3)c12	i	-6%	-1%	-54*	-2%
SMILES	ATXN viability	TGFb SMAD3 inh	HepG2 tox	IL1B secr inh	ATXN2 expr inh
Nc1ccccc1O	i	?	16µM*	-3	-3%
CC(=O)c1ccc(-c2ccc3c4c(ccc3c2)OC(CNC(=O)C(C)N2CCOCC2)C4)s1 (stereo unspecified)	i	.	.	.	.
O=C(NC1CCCCCC1)C(Cc1ccccc1)n1cccc1 (stereo unspecified)	?	-4%	-11%	-62*	-2%
CCOC(=O)N1CCc2c(sc(NCc3cccs3)c2C(=O)Nc2cc(Cl)ccc2OC)C1	.	?	-9%	.	.
CC(=O)Nc1ccc(N=Nc2ccccc2)cc1	i	-6%	-2%	-21	65%
CCCCCCP(=O)(O)c1ccccc1	i	1%	4%	23	-3%
CCOc1ccccc1NC(=O)c1cnccn1	?	2%	-72%	-59*	-34%
O=C1c2cccc(O)c2C(=O)c2c(O)cccc21	i	.	.	.	-9%
Cc1c(C(=O)N2CC3CCC2C3)sc2ncnc(NCCc3ccccn3)c12 (stereo unspecified)	i	.	.	.	.
COc1cc(NC(=O)c2c(F)c(F)c(F)c(F)c2F)c(OC)cc1Cl	?	-38%	-64%	-101*	?
COc1ccc(/C=C/C(=O)OCC(=O)c2ccc3c(c2)NC(=O)CO3)c(OC)c1	i	4%	-1%	-52*	-19%
CCOC(=O)c1cc(C)n(CC2CCC(C(=O)Nc3ccc(OC)cc3)CC2)c1C (stereo unspecified)	.	?	-24%	.	.
O=C(c1cc2nc(-c3ccccc3)cc(-c3ccccc3)n2n1)N1CCCC1	i	6%	-11%	-67*	-16%
CCCCN1CCC2C=CCC(C(=O)O)C2C1=O (stereo unspecified)	.	4%	0%	.	.
Cc1ccc(C)c(CN2C(=O)c3ccccc3S(=O)c3ccc(C(=O)N4CCN(c5cccc(Cl)c5)CC4)cc32)c1 (stereo unspecified)	i	?	-26%	.	-1%
S=C(NNc1ccnc2cc(Cl)ccc12)Nc1ccccc1Cl	?	?	-18%	-91*	?
CN(C)c1ccc(-c2nnc(SCC(=O)NCc3ccco3)n2C)cc1	.	-4%	-14%	.	.
COC(=O)CSc1cc(SCC(=O)OC)c(C#N)c(SCC(=O)OC)c1	i	-20%	-13%	-113*	-3%
COc1ccc(CCNC(=O)c2ccc3c(c2)N(Cc2ccccc2Cl)C(=O)c2ccccc2S3)cc1OC	.	?	-14%	.	.
C1=CCOCc2cc(ccc2OCCN2CCCC2)Nc2nccc(n2)-c2cccc(c2)OCC1	.	.	.	.	15µM*
CCOc1ccc(Nc2nc(Cc3nnc(SCC(=O)N(CC)CC)n3C)cs2)cc1	i	?	20µM*	-2	-9%
O=C(N/N=C\c1ccc(Cl)s1)C1COc2ccccc2O1 (stereo unspecified)	i	0%	-21%	-8	-33%
CCOc1ccc(CCNC(=O)c2cn(CC)c3ccc(S(=O)(=O)N4CCCCCC4)cc3c2=O)cc1OCC	i	-12%	-12%	.	4%
COC(=O)C(Cc1ccc(O)cc1)NC(=O)NC12CC3CC(CC(C3)C1)C2 (stereo unspecified)	i	-21%	-3%	-63*	3%
CC(C)(C)c1cnnn1-c1ccc(C=O)cc1	i	-3%	-3%	13	6%
